Data from PubChem BioAssay (EPA / NIEHS).
The source made the active and inactive calls. Rule for the calls: active = hit-call score of the fitted dose curve at least 0.9, where 1 is the maximum; inactive = score below 0.9.

Read-out: Monokine induced gamma interferon (MIG), CXCL9 (gene 4283)
Assay: BSK_CASM3C_MIG: BioMAP Diversity Plus: CASM3C Assay for Monokine induced gamma interferon (MIG) Biomarker Activity (AID 2283048);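 note: MIG protein level measured by ELISA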
Conditions: primary human coronary artery smooth muscle cells; actives raise or lower the signal

Row | SMILES | outcome | AC50
1 | CC(C)(C)OOC(C)(C)CCC(C)(C)OOC(C)(C)C | inactive | 
2 | c1ccc2c(c1)oc1ccccc12 | inactive | 
3 | Nc1ccc([N+](=O)[O-])cc1 | inactive | 
4 | Nc1ccc(Oc2ccc(N)cc2)cc1 | inactive | 
5 | COC(=O)c1ccccc1N | inactive | 
6 | c1ccc2c(c1)-c1cccc3cccc-2c13 | inactive | 
7 | O=C(O)C1C2CCC(O2)C1C(=O)O (stereo unspecified) | inactive | 
8 | O=P(OCCCl)(OCCCl)OCCCl | inactive | 
9 | CC(C)(OOC(C)(C)c1ccccc1)c1ccccc1 | inactive | 
10 | CC(C)N(Cc1ccccc1)C(=O)C(C)(C)C | inactive | 
11 | CS(=O)(=O)NC(=O)c1cc(Oc2ccc(C(F)(F)F)cc2Cl)ccc1[N+](=O)[O-] | inactive | 
12 | [O-][Cl+]O | inactive | 
13 | CCN(CC)CCO | inactive | 
14 | O=C(Oc1ccc(Br)cc1)N1CCN2CCC1CC2 | inactive | 
15 | O=[N+]([O-])C(Br)(CO)CO |  | 32.7 µM (active)
16 | c1ccc(C2CO2)cc1 (stereo unspecified) | inactive | 
17 | c1ccc(N=Nc2ccccc2)cc1 | inactive | 
18 | Oc1ccc2ccc3cccc4ccc1c2c34 | inactive | 
19 | CCC[CH2][Sn]([Cl])([CH2]CCC)[CH2]CCC |  | 0.326 µM (active)
20 | COP(=S)(OC)SCN1C(=O)c2ccccc2C1=O | inactive | 
21 | [Cl-].[Cl-].[Hg+2] |  | 33.9 µM (active)
22 | CCN(CC)N=O | inactive | 
23 | Nc1ccc(N=Nc2ccccc2)cc1 | inactive | 
24 | CCOC(=O)[C@]1(c2ccccc2)Oc2ccccc2[C@@H]1N | inactive | 
25 | c1ccc(NNc2ccccc2)cc1 | inactive | 
26 | CCCCCOC(=O)c1ccccc1C(=O)OCCCCC | inactive | 
27 | CCCCCCCCOC(=O)c1ccc(C(=O)OCCCCCCCC)c(C(=O)OCCCCCCCC)c1 | inactive | 
28 | O=[N+]([O-])c1ccc(Oc2ccc(Cl)cc2Cl)cc1 | inactive | 

Read-out: serum amyloid A (SAA), SAA1 (gene 6288)
Assay: BSK_CASM3C_SAA: BioMAP Diversity Plus: CASM3C Assay for serum amyloid A (SAA) Biomarker Activity (AID 2283049);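 note: SAA protein level quantified by ELISA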
Conditions: primary human coronary artery smooth muscle cells; actives raise or lower the signal

Row | SMILES | outcome | AC50
29 | CC(C)(C)OOC(C)(C)CCC(C)(C)OOC(C)(C)C | inactive | 
30 | c1ccc2c(c1)oc1ccccc12 | inactive | 
31 | Nc1ccc([N+](=O)[O-])cc1 | inactive | 
32 | Nc1ccc(Oc2ccc(N)cc2)cc1 | inactive | 
33 | COC(=O)c1ccccc1N | inactive | 
34 | c1ccc2c(c1)-c1cccc3cccc-2c13 | inactive | 
35 | O=C(O)C1C2CCC(O2)C1C(=O)O (stereo unspecified) | inactive | 
36 | O=P(OCCCl)(OCCCl)OCCCl | inactive | 
37 | CC(C)(OOC(C)(C)c1ccccc1)c1ccccc1 | inactive | 
38 | CC(C)N(Cc1ccccc1)C(=O)C(C)(C)C | inactive | 
39 | CS(=O)(=O)NC(=O)c1cc(Oc2ccc(C(F)(F)F)cc2Cl)ccc1[N+](=O)[O-] | inactive | 
40 | [O-][Cl+]O | inactive | 
41 | CCN(CC)CCO | inactive | 
42 | O=C(Oc1ccc(Br)cc1)N1CCN2CCC1CC2 | inactive | 
43 | O=[N+]([O-])C(Br)(CO)CO |  | 30.3 µM (active)
44 | c1ccc(C2CO2)cc1 (stereo unspecified) | inactive | 
45 | c1ccc(N=Nc2ccccc2)cc1 | inactive | 
46 | Oc1ccc2ccc3cccc4ccc1c2c34 |  | 30.4 µM (active)
47 | CCC[CH2][Sn]([Cl])([CH2]CCC)[CH2]CCC |  | 0.148 µM (active)
48 | COP(=S)(OC)SCN1C(=O)c2ccccc2C1=O | inactive | 
49 | [Cl-].[Cl-].[Hg+2] |  | 30.6 µM (active)
50 | CCN(CC)N=O | inactive | 
51 | Nc1ccc(N=Nc2ccccc2)cc1 | inactive | 
52 | CCOC(=O)[C@]1(c2ccccc2)Oc2ccccc2[C@@H]1N | inactive | 
53 | c1ccc(NNc2ccccc2)cc1 | inactive | 
54 | CCCCCOC(=O)c1ccccc1C(=O)OCCCCC | inactive | 
55 | CCCCCCCCOC(=O)c1ccc(C(=O)OCCCCCCCC)c(C(=O)OCCCCCCCC)c1 | inactive | 
56 | O=[N+]([O-])c1ccc(Oc2ccc(Cl)cc2Cl)cc1 | inactive | 
